TDP1 cell noCPT: qHTS for Inhibitors of human tyrosyl-DNA phosphodiesterase 1 (TDP1): qHTS in cells in absence of CPT. 15% of 420,000 active. DT40 Tdp1-/- hTDP1 cells, no CPT, ATP luminescence, 48 h. Potency, µM (highest dose often 46.2 µM), actives largely listed as inhibitors; also: nearly all actives have a fitted effect of over 55% in size
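No-CPT arm: Tdp1-/-;hTDP1 DT40 cells (400/well) plus compounds, incubated ≥48 hr at 37 °C. Readout CellTiter-Glo luminescence.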
ELG1 DNA repair: inhibitors of ELG1-dependent DNA repair in HEK293T cells | HEK293T ELG1-luciferase reporter, luminescence, 16 h; DNA damage induced by 5-fluorouridine | Potency, µM (highest dose often 46.1 µM), usual class: inhibitors | 2.3% of 330,000 active; also: nearly all actives have a fitted effect of over 55% in size
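Overnight (16 hr) co-exposure of 2,000 cells/well to 5-fluorouridine and compound at 37 °C preceded detection. Luciferase was quantified via ONE-Glo luminescence; loss of signal denotes inhibition.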
TDP1 inh: inhibitors of human tyrosyl-DNA phosphodiesterase TDP1; recombinant TDP1, AlphaScreen DNA substrate cleavage; Potency, µM (titrated, usually from 130 µM), actives largely listed as inhibitors; 0.28% of 350,000 active; AID 485290; also: nearly all actives have a fitted effect of over 40% in size
Target sequence (Q9NUW8 whole entry, looked up): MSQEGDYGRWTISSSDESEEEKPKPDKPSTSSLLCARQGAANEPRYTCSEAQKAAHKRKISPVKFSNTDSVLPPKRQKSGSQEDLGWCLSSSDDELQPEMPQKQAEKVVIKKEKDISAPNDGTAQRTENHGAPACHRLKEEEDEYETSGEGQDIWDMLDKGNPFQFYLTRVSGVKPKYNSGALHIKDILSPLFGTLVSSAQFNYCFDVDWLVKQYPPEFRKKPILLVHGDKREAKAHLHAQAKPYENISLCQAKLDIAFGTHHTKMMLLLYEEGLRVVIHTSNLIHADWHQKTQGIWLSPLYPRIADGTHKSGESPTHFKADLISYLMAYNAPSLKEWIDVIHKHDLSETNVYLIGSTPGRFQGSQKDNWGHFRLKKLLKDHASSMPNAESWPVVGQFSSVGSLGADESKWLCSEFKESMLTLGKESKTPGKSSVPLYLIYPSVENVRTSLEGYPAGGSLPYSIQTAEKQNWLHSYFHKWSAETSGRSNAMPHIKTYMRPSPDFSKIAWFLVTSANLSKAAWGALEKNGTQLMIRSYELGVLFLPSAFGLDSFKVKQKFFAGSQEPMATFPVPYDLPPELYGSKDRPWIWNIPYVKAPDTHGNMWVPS
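E. coli-derived human Tdp1, 1 nM final. Cpd preinc 15 min RT; substrate 15 nM final, 5 min RT; AS bead mix 10 ug/ml final, 10 min RT. Signal loss = tyrosine-FITC cleavage. No-enzyme wells = max signal.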
Giardia killer: kills Giardia lamblia; Giardia lamblia trophozoite viability; activity change, % at 7.66 µM, hits read low; 0.15% of 340,000 active; AID 540267; in the data active = activity change below about -80%; inconclusive = between about -30% and that limit;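 also: parasites exposed to compound for two days anaerobically before the ATP read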
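Killing of trophozoites was scored by loss of ATP luminescence after a 48 hrs anaerobic exposure to compounds at 37 deg C, using 100 cells per well.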
IL-1B inflam inh: inhibitors of inflammasome signaling (IL-1 beta secretion); 4.7% of 360,000 active; activity change, % at 57.5 µM; THP-1 LPS/ATP IL-1B secretion, AlphaLISA, 16 h; active compounds read low; AID 743279; in the data active = activity change below about -50%; inconclusive = mostly about -30% to -49%
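Secreted IL-1B measured by AlphaLISA bead assay after 16 h compound exposure of THP-1 cells; compounds (final up to 57.5 uM) added 1 h before LPS (250 ng/mL) and ATP (1.25 mM) stimulation; lower signal means less secretion.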
DT40 TDP1 CPT: DT40-hTDP1 cell growth loss with CPT; chicken DT40 Tdp1-/-;hTDP1 cells + 20 nM CPT, ATP luminescence, 48 h; 12% of 420,000 active; AID 686979; Potency, µM (top dose mostly 46.2 µM), most hits filed as inhibitors; also: nearly all actives have a fitted effect of over 55% in size
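Chicken DT40 Tdp1-/- cells stably complemented with human TDP1 were seeded at 400 cells/well in medium containing 20 nM camptothecin, exposed to pin-transferred compounds, and grown at 37 °C for at least 48 hr. Viability was read as ATP luminescence.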
A number is an active result. Shown are actives, neighbours in structure and some others; about 19% of the full set was active somewhere. Unless noted, calls follow the shape of the dose curve; as a rule, active = well fitted curve in the direction sought with a large enough effect; inconclusive = small, poorly fitted or top-dose-only effect, or another doubt; inactive = no such curve, though single readings can be large; an effect the other way counts as inactive or inconclusive.

Results for COc1ccccc1NC(=S)NCc1ccccn1 ?
TDP1 cell noCPT: 4.11µM; ELG1 DNA repair: inactive; TDP1 inh: inactive; Giardia killer: inactive; IL-1B inflam inh: inactive; DT40 TDP1 CPT: 2.31µM

How did COc1ccc(OC)c(CC(NC(C)=O)C(=O)NC2CCN(c3c(Cc4ccccc4)c(C)nc4ncnn34)CC2)c1 (stereo not given) do in these assays?
TDP1 cell noCPT: inconclusive; ELG1 DNA repair: 23µM; TDP1 inh: inactive; Giardia killer: inactive; IL-1B inflam inh: inconclusive; DT40 TDP1 CPT: inactive

Results for CCOC(=O)c1cc2c(=O)n3cccc(C)c3nc2n(Cc2ccco2)c1=NC(=O)c1ccccc1 ?
TDP1 cell noCPT: inconclusive; ELG1 DNA repair: inactive; TDP1 inh: inactive; Giardia killer: inactive; IL-1B inflam inh: inactive; DT40 TDP1 CPT: 29µM

What do the screens show for `CC(C)COc1ncnc2c1sc1nc3c(cc12)COC(C)(C)C3`?
ELG1 DNA repair: inconclusive; TDP1 inh: inactive

Results for CC(C)CN(C(=O)COC(=O)c1cccn1C)c1c(N)n(Cc2ccccc2)c(=O)[nH]c1=O ?
TDP1 cell noCPT: inactive; ELG1 DNA repair: inactive; TDP1 inh: inactive; Giardia killer: inactive; IL-1B inflam inh: inactive; DT40 TDP1 CPT: inactive

Results for CN(Cc1ccc(Cl)cc1)C(c1cc2ccccc2o1)c1nnnn1C(C)(C)C (stereo not given) ?
TDP1 cell noCPT: inconclusive; IL-1B inflam inh: inactive; DT40 TDP1 CPT: inconclusive

Results for C1NNCC12CNNC2 ?
TDP1 cell noCPT: inactive; DT40 TDP1 CPT: inactive

What do the screens show for `CCOC(=O)C1=CCN(S(=O)(=O)c2ccccc2F)C1c1cccc(Br)c1` (stereo not given)?
TDP1 cell noCPT: inconclusive; IL-1B inflam inh: inactive; DT40 TDP1 CPT: inconclusive

How did O=C1c2cccc3c(N4CCCCC4)ccc(c23)C(=O)N1c1ccccn1 do in these assays?
TDP1 cell noCPT: inactive; ELG1 DNA repair: inactive; TDP1 inh: inactive; Giardia killer: inactive; IL-1B inflam inh: inactive; DT40 TDP1 CPT: inactive

What do the screens show for `CC(C)c1nn2c(=O)cc(COC(=O)c3ccccc3NC(=O)c3cccs3)nc2s1`?
TDP1 cell noCPT: 7.31µM; TDP1 inh: inactive; DT40 TDP1 CPT: 7.31µM

What do the screens show for `COc1ccc2[nH]c(C)c(CCN(Cc3cccs3)C(=S)Nc3ccccc3)c2c1`?
TDP1 cell noCPT: inconclusive; ELG1 DNA repair: inconclusive; TDP1 inh: inactive; Giardia killer: inactive; IL-1B inflam inh: -50; DT40 TDP1 CPT: inconclusive

What do the screens show for `Cc1cccn2c(=O)c3cc(C(=O)NCc4ccc(F)cc4)c(=N)n(CC4CCCO4)c3nc12` (stereo not given)?
TDP1 cell noCPT: 23.1µM; ELG1 DNA repair: inactive; TDP1 inh: inactive; Giardia killer: inactive; IL-1B inflam inh: inactive; DT40 TDP1 CPT: inconclusive

Results for O=S(=O)(c1cccc(NC(=S)N2CCN(c3ccccc3)CC2)c1)C(F)F ?
TDP1 cell noCPT: 16.4µM; ELG1 DNA repair: inactive; TDP1 inh: inactive; Giardia killer: inactive; IL-1B inflam inh: inactive; DT40 TDP1 CPT: 13µM

What do the screens show for `COc1cc(-c2nc3ccccn3c2/N=C/c2cc(OC)c(O)cc2Cl)ccc1O`?
TDP1 cell noCPT: inactive; ELG1 DNA repair: inactive; TDP1 inh: inactive; Giardia killer: inactive; IL-1B inflam inh: inactive; DT40 TDP1 CPT: inactive

Results for CC(=O)Nc1ccccc1OCC(=O)NC(C)c1ccc(F)cc1 (stereo not given) ?
TDP1 cell noCPT: inconclusive; ELG1 DNA repair: inactive; TDP1 inh: inactive; Giardia killer: inactive; IL-1B inflam inh: inactive; DT40 TDP1 CPT: 13µM

What do the screens show for `O=C(NCc1ccc(F)c(F)c1)c1cccc2c(-c3cccnc3)coc12`?
TDP1 cell noCPT: inconclusive; IL-1B inflam inh: -63; DT40 TDP1 CPT: inconclusive

How did O=C(/C=C/c1ccccn1)c1cc(Br)ccc1O do in these assays?
TDP1 cell noCPT: 23.1µM; ELG1 DNA repair: inactive; TDP1 inh: inactive; Giardia killer: inactive; IL-1B inflam inh: inconclusive; DT40 TDP1 CPT: 23.1µM

How did COc1ccc(/C=N/NC(=O)c2ccc3nc[nH]c3c2)c(OC)c1 do in these assays?
TDP1 cell noCPT: inconclusive; ELG1 DNA repair: inactive; TDP1 inh: inactive; Giardia killer: inactive; IL-1B inflam inh: inactive; DT40 TDP1 CPT: 4.6µM

How did Cc1cc(C)c(N=Cc2c(O)n(-c3nccs3)c(=O)c3ccccc23)c(C)c1 do in these assays?
TDP1 cell noCPT: 16µM; ELG1 DNA repair: inconclusive; TDP1 inh: inactive; Giardia killer: inactive; IL-1B inflam inh: inconclusive; DT40 TDP1 CPT: inconclusive

What do the screens show for `CCCCNC(=S)N1CCn2cccc2C1c1ccc(F)cc1` (stereo not given)?
TDP1 cell noCPT: inconclusive; ELG1 DNA repair: inconclusive; TDP1 inh: inactive; Giardia killer: inactive; IL-1B inflam inh: -86.1; DT40 TDP1 CPT: 16.4µM

What do the screens show for `Cc1cccc(NC(=O)CN2CCN(C(=O)C(C)Oc3ccc(C#N)cc3)CC2)c1C` (stereo not given)?
TDP1 cell noCPT: inactive; ELG1 DNA repair: inconclusive; TDP1 inh: inactive; Giardia killer: inactive; IL-1B inflam inh: inactive; DT40 TDP1 CPT: inactive

What do the screens show for `O=C(O)c1ccc2nc(-c3ccccc3)c(-c3ccccc3)nc2c1`?
TDP1 cell noCPT: inactive; ELG1 DNA repair: inconclusive; TDP1 inh: inactive; Giardia killer: inactive; IL-1B inflam inh: inactive; DT40 TDP1 CPT: inactive

How did COc1ccc(CCNC(=O)c2cnc3ccc(C)cn3c2=O)cc1OC do in these assays?
TDP1 cell noCPT: inconclusive; TDP1 inh: inactive; DT40 TDP1 CPT: 21µM

Results for COc1ccc(-c2cccc(NS(=O)(=O)c3cc(C)ccc3OC)c2)nn1 ?
TDP1 cell noCPT: 23µM; TDP1 inh: inactive; DT40 TDP1 CPT: 16µM

What do the screens show for `COc1ccccc1N(CC(=O)NCCSCc1ccco1)S(=O)(=O)c1ccccc1`?
TDP1 cell noCPT: 16.4µM; ELG1 DNA repair: inactive; Giardia killer: inactive; IL-1B inflam inh: inactive; DT40 TDP1 CPT: 18.4µM

What do the screens show for `CCN(CC)CCCNC(=O)c1cn(CC)c2ccc(S(=O)(=O)N3CCc4ccccc4C3)cc2c1=O`?
TDP1 cell noCPT: 29.1µM; ELG1 DNA repair: inactive; TDP1 inh: inactive; Giardia killer: inactive; IL-1B inflam inh: inactive; DT40 TDP1 CPT: inconclusive

Results for O=C(Nc1nccs1)c1cc2sccc2n1Cc1ccc(Cl)cc1 ?
TDP1 cell noCPT: inactive; ELG1 DNA repair: inactive; TDP1 inh: inactive; Giardia killer: inactive; IL-1B inflam inh: inactive; DT40 TDP1 CPT: inactive

How did C/C=C(\C)CN1CCCC(CO)(Cc2ccccc2)C1 (stereo not given) do in these assays?
TDP1 cell noCPT: inactive; ELG1 DNA repair: inactive; TDP1 inh: inactive; Giardia killer: inactive; IL-1B inflam inh: inactive; DT40 TDP1 CPT: inconclusive

High-throughput results as filed in PubChem.
